According to PubChem BioAssay (Tox21):
Records with an inconclusive call do not appear. The source made the active and inactive calls. Unless noted, calls follow the shape of the full dose curve.

Legend:
[1] = qHTS assay to identify small molecule agonists of the NFkB signaling pathway (AID 1159509; active = well fitted curve in the direction sought with a large enough effect in the signal ratio in the repeat runs, not every such curve was filed as active; the % refers to the signal ratio; also: series mostly up to about 61 µM; % is scaled to controls: 0 for no effect and ±100 for the full control effect)
In short: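 NFkB-bla ME-180 cells with a beta-lactamase reporter under an NF-kB response element were plated overnight, treated with compounds in DMSO for 5 hr at 37 C, then loaded with FRET substrate for 1.5 hr at room temperature.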

[2] = qHTS assay to identify small molecule agonists of the NFkB signaling pathway - cell viability counter screen (AID 1159515); also: series mostly up to about 61 µM; % is scaled to controls: 0 for no effect and ±100 for the full control effect; nearly all actives have a fitted effect of over 55% in size
In short: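 5 hr compound treatment of NFkB-bla ME-180 cells (2,000/well, seeded overnight beforehand), followed by reporter substrate for 1.5 hr. CellTiter-Glo added afterward; luminescence after 30 min RT.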

[3] = qHTS assay to identify small molecule agonists of the endoplasmic reticulum stress response signaling pathway (AID 1159516; active = well fitted activation curve with a large enough effect in the signal ratio in the repeat runs, not every such curve was filed as active; the % refers to the signal ratio; also: % is scaled to controls: 0 for no effect and ±100 for the full control effect)
In short: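 Reporter HeLa cells (ESRE-beta-lactamase) underwent 5 hr compound incubation at 37 C and 5% CO2 in quantitative HTS format. Detection followed 2 hr of FRET substrate loading at room temperature.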

[4] = qHTS assay to identify small molecule agonists of the endoplasmic reticulum stress response signaling pathway - cell viability counter screen (AID 1159517);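 also: HeLa cells carrying an ER stress response element beta-lactamase reporter; series mostly up to about 61 µM; % is scaled to controls: 0 for no effect and ±100 for the full control effect; nearly all actives have a fitted effect of over 50% in size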
In short: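 Luminescence readout: CellTiter-Glo, 30 min RT, same wells as the ESRE-bla reporter read. HeLa ESRE-bla, 1,500 cells/well, o/n 37 C; cpd 5 hr 37 C/5% CO2.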

[5] = qHTS assay to identify small molecule antagonists of the retinoid-related orphan receptor gamma (ROR-gamma) signaling pathway - cell viability counter screen (AID 1159520; active = well fitted curve in the direction sought with a large enough effect in the repeat runs; an effect the other way counts as inactive or inconclusive; also: % is scaled to controls: 0 for no effect and ±100 for the full control effect; nearly all actives have a fitted effect of over 50% in size)
In short: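 Tet-on ROR gamma CHO cells (1,000/well) were plated 4 hr, given compounds in DMSO for 2 hr at 37 C, then induced with 1 uM final doxycycline for 16 hr. Viability was read as ATP by CellTiter-Glo luminescence after 30 min.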

[6] = molecular target: Nuclear receptor ROR-gamma (Homo sapiens) (UniProt P51449); assay: qHTS assay to identify small molecule antagonists of the retinoid-related orphan receptor gamma (ROR-gamma) signaling pathway (AID 1159521; active = well fitted curve in the direction sought with a large enough effect in the repeat runs; an effect the other way counts as inactive or inconclusive;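 also: CHO cells with doxycycline inducible ROR-gamma driving an RORE luciferase reporter; top concentration of the series differs between compounds; % is scaled to controls: 0 for no effect and ±100 for the full control effect; nearly all actives have a fitted effect of over 50% in size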)
In short: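 Test compounds were applied to Tet-on RORγ CHO cells 2 h ahead of doxycycline hyclate (1 uM final). Luciferase reporter activity was quantified by luminescence after 16 h at 37 C and 5% CO2.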

[7] = qHTS assay to identify small molecule agonists of the AP-1 signaling pathway - cell viability counter screen (AID 1159525); also: nearly all actives have a fitted effect of over 55% in size
In short: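 ME-180 AP-1-bla, 2500 cells/well, Opti-MEM + 0.5% dialyzed FBS; overnight 37 °C; cpd 15-pt titration, 5 h 37 °C; CellTiter-Glo 30 min RT; luminescence read; normalised to TOAB and DMSO controls.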

[8] = qHTS assay to identify small molecule agonists of the AP-1 signaling pathway (AID 1159526); also: % is scaled to controls: 0 for no effect and ±100 for the full control effect
[9] = molecular target: Retinoic acid receptor RXR-alpha (Homo sapiens) (UniProt P19793); assay: qHTS assay to identify small molecule agonists of the RXR signaling pathway (AID 1159527); also: % is scaled to controls: 0 for no effect and ±100 for the full control effect; nearly all actives have a fitted effect of over 35% in size
In short: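 Using 9-cis retinoic acid as the reference agonist, chemicals were tested in HEK 293T cells […] for 16 hr; substrate loading lasted 2 hr at room temperature.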

[10] = qHTS assay to identify small molecule antagonists of the vitamin D receptor (VDR) signaling pathway - cell viability counter screen (AID 743225; active = well fitted curve in the direction sought with a large enough effect in the repeat runs; an effect the other way counts as inactive or inconclusive; also: % is scaled to controls: 0 for no effect and ±100 for the full control effect; nearly all actives have a fitted effect of over 50% in size)
In short: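 Compounds were pinned onto VDR-bla HEK 293T cells together with 1-alpha,25-dihydroxyvitamin D3 at 3 nM final. After 16 h at 37C and 5% CO2 plus the reporter readout, cell viability was measured by CellTiter-Glo luminescence (30 min, room temperature).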

Sequence of Retinoic acid receptor RXR-alpha (Homo sapiens) (P19793 whole entry, looked up): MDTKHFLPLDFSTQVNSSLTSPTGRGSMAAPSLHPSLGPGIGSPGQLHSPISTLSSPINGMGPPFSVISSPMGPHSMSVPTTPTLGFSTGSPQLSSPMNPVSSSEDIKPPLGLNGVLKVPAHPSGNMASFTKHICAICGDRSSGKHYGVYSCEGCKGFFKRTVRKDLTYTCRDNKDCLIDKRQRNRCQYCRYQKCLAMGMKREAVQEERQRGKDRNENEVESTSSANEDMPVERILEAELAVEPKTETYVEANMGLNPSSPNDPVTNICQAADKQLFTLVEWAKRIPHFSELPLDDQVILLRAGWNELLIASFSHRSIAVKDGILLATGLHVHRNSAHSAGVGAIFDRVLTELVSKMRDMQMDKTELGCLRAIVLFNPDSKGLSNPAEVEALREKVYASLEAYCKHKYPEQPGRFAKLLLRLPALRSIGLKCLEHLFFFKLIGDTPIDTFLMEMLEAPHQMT

OC1(c2ccc(Cl)cc2)CCNCC1
inactive: outcome [1] | outcome [2] | outcome [3] | outcome [4] | outcome [5] | outcome [6] | outcome [7] | outcome [8] | Potency [9]

O=C(CN1CCNCC1)NC1CCCCC1
inactive: outcome [1] | outcome [2] | outcome [3] | outcome [4] | outcome [5] | outcome [6] | outcome [7] | outcome [8] | Potency [9]

N#CCC(=O)NN
inactive: outcome [1] | outcome [2] | outcome [3] | outcome [4] | outcome [5] | outcome [6] | outcome [7] | outcome [8] | Potency [9]

CC(=O)c1cc(C)oc1C
inactive: outcome [1] | outcome [2] | outcome [3] | outcome [4] | outcome [5] | outcome [6] | outcome [7] | outcome [8] | Potency [9]

CC1(C)[C@H]2CC[C@](C)(C2)[C@H]1O
inactive: outcome [1] | outcome [2] | outcome [3] | outcome [4] | outcome [5] | outcome [6] | outcome [7] | outcome [8] | Potency [9]

N[C@@H](CSCCCO)C(=O)O
inactive: outcome [1] | outcome [2] | outcome [3] | outcome [4] | activity, negative = cytotoxicity [5] 0.802% [at 19 µM] | activity change, negative = inhibition [6] 25% [at 19 µM] | viability change, negative = cytotoxic [7] 8.07% [at 15.8 µM] | activation [8] 5.26% [at 15.8 µM] | activation [9] 12.4% [at 15.8 µM]

O=C1CCC(=O)N1Cl
inactive: outcome [1] | outcome [2] | outcome [3] | outcome [4] | outcome [5] | outcome [6] | outcome [7] | outcome [8] | Potency [9]

CC(CO)(CO)CO
inactive: outcome [10] | outcome [1] | outcome [2] | outcome [3] | outcome [4] | outcome [5] | outcome [6] | outcome [7] | outcome [8] | Potency [9]

CC(C)C[C@@H]1[C@H](c2ccccc2)OC(=O)N1CCCN1CCCCCC1
inactive: outcome [1] | outcome [2] | outcome [3] | outcome [4] | outcome [5] | outcome [6] | outcome [7] | outcome [8] | Potency [9]

COC(=O)c1cccc(Cl)c1
inactive: outcome [1] | outcome [2] | outcome [3] | outcome [4] | outcome [5] | outcome [6] | outcome [7] | outcome [8] | Potency [9]

CN(C)CCCCl
inactive: outcome [1] | outcome [2] | outcome [3] | outcome [4] | outcome [5] | outcome [6] | outcome [7] | outcome [8] | Potency [9]

CC(C)(CO)C(O)C(=O)NCCCO (stereo not given)
inactive: outcome [10] | outcome [1] | outcome [2] | outcome [3] | outcome [4] | outcome [5] | outcome [6] | outcome [7] | outcome [8] | Potency [9]
